Experimental data reported in ChEMBL document CHEMBL4888484, “Replenishing the malaria drug discovery pipeline: Screening and hit evaluation of the MMV Hit Generation Library 1 (HGL1) against asexual blood stage Plasmodium falciparum ,using a nano luciferase reporter read-out” (2022).
Screen size: about 150,000 compounds; about 540 (0.36%) showed an effect of 50% or more. For the sample, strong results were picked, then their nearest neighbours and some compounds at random.

Tested on: Plasmodium falciparum
Assay: Primary screen in NF54 nanoGlo assay, in single point, at 2uM, 72h; a lower Z score goes with more inhibition
Type: functional, Erythrocyte
Conditions: timepoint 72 hour

Row | SMILES | % Inhibition [%] | Z score
1 | COc1ccc(-n2c(CN3CCCC3)n[nH]c2=O)c(C)c1 | -9 | 0.87
2 | O=C(Cn1cc(-c2ccccc2)ncc1=O)NC[C@@H]1CCCN2CCCC[C@H]12 | -8 | 0.97
3 | CNC(=O)c1ccc(OC)c(-c2ccc(NCCN3CCOCC3)nc2)c1 | -7 | 1.05
4 | O=C(NCc1ccco1)Nc1nccs1 | 1 | -0.2
5 | O=C(N[C@H]1CCS(=O)(=O)C1)c1cccc(Oc2cccc(C(F)(F)F)c2)c1 | -25 | 2.94
6 | C=CCn1ncc(-c2cn([C@@H](CC)c3cc(C)ccn3)nn2)c1C | 10 | -1.39
7 | Cc1ccc(N2CCOCC2)c(NC(=O)C2CCCCC2)c1 | -1 | 0.12
8 | O=C(Cc1cccs1)N1CCC2(CCC(=O)N(CCc3cccnc3)C2)CC1 | 5 | -1.07
9 | CCS(=O)(=O)CCNC(=O)c1ccnc(C(C)C)n1 | -4 | 0.73
10 | Cn1ncc(Cl)c1C(=O)NCc1cccnc1Oc1ccc(F)c(F)c1 | -3 | 0.62
11 | COc1cccc(C(=O)C[n+]2cc(-c3ccc(Br)cc3)n(C)c2N)c1 | 35 | -0.41
12 | O=C(CCc1cccc(Cl)c1)N1CC[C@H](N2CCc3ccccc3C2)C1 | -5 | 0.72
13 | CNc1nc(N2C[C@H]3CC[C@@H](C2)N(C)C3=O)nc2c1CCC2 | 6 | -0.76
14 | Cn1n[n+](CCCCC(Cl)(Cl)Cl)c2ccccc21 | 65 | -4.82
15 | Cn1cc(NC(=O)c2cc3ccccc3o2)ccc1=O | -4 | 0.73
16 | CCOc1nc(-c2cccc(F)c2)n(-c2ccc(NC(=O)Nc3ccc(F)cc3F)cc2)n1 | -9 | 1.18
17 | COc1ccc2cc3n(c2c1)C[C@@](C)(C(=O)NC1CCCCCC1)N(CCN1CCCCCC1)C3=O | 2 | -0.31
18 | Cc1ccc(-c2nc(CC(=O)N3CCC(C(C)(C)C)C(O)C3)cs2)o1 (stereo unspecified) | -3 | 0.35
19 | COc1ccc(-c2cc3n(n2)CCC(=O)N3Cc2ccc(C(=O)NCCN3CCCCC3)cc2)cc1 | 10 | -1.2
20 | C[C@@H](C(=O)Nc1nnc[nH]1)c1ccc2c(c1)[nH]c1ccc(Cl)cc12 | -7 | 0.71
21 | O=C(Cc1ccc(N(Cc2cccc(F)c2)C(=O)c2cccc(F)c2)cc1)NCCN1CCCCC1 | 57 | -2.67

Row | SMILES | % Inhibition [%] | Z score
22 | O=C(CCn1c(=O)[nH]c2ccsc2c1=O)NCc1ccccc1 | 59 | -1.7
23 | CCN1CCCCc2cc(C(=O)N[C@H]3CCS(=O)(=O)C3)sc21 | -2 | 0.2
24 | Cc1ncc2ncccc2c1Br | -4 | 0.8
25 | Cc1n[nH]c(=O)c2c1cnn2-c1ccc(F)cc1 | 20 | -2.53
26 | CCc1ccc(C2=C[C@@H](c3cccc(OC)c3)n3ncc(C(=O)Nc4ccc(C)cc4)c3N2)cc1 | 60 | -5.98
27 | NC(=O)CN1CCC(Nc2nc3ccccc3n2CCO)CC1 | -7 | 1.08
28 | Cc1ccc(CNC[C@H](O)c2cccnc2)c(Br)c1 | 7 | -0.68
29 | CC(C)(C)OC(=O)NCc1cccnc1NC(=O)Cc1ccoc1 | 10 | -1.94
30 | CCC[C@H](NC1CCN(C(=O)OC)CC1)C1CC1 | 7 | -0.96
31 | Cn1c(-c2ccc(Cl)c(Cl)c2)c[n+](CC(=O)c2ccc(-c3ccccc3)cc2)c1N | 53 | -0.87
32 | O=C(Cc1ccc2[nH]c(=O)[nH]c2c1)N1CCOC[C@@H]1CC1CCC1 | 2 | -0.19
33 | Cn1cc(N2C[C@@H](C(=O)NCC=Cc3cccnc3)CCC2=O)cn1 | -4 | 0.63
34 | O=C(OCC(F)(F)F)N1CCOCC1 | 1 | -0.08
35 | Cc1ccc(-c2cc(O)cc(CC[C@H]3CCCCN3)c2)c(C)n1 | 61 | -8.76
36 | O=C(N[C@@H](Cn1nccn1)c1ccccc1)c1ccncc1 | -13 | 1.97
37 | COc1ccc(CC(=O)N2CCCS(=O)(=O)C[C@H]2C2CC2)nc1 | -1 | 0.08
38 | COc1ccc(-c2oc(C)c(C)[n+]2[O-])cc1OC | 71 | 0.43
39 | Cc1nsc2ncc(C(=O)N3CCCCC3)c(N3CCC(C(=O)Nc4cc(F)ccc4F)CC3)c12 | 5 | -0.78
40 | O=C(Nc1nc2c(s1)CN(S(=O)(=O)c1c(F)cccc1F)CC2)c1ccco1 | -5 | 0.7
41 | COc1ccc(C)c2sc(N(Cc3cccnc3)C(=O)c3ccn(C)n3)nc12 | -12 | 2
42 | O[C@@H](Cc1ccc2ccccc2n1)c1ccccc1 | 33 | 0.78

Row | SMILES | % Inhibition [%] | Z score
43 | O=C(O)c1ccccc1-c1cc(O)cc(CC[C@H]2CCCCN2)c1 | -15 | 2.8
44 | O=C(NC1=NN2C(=NC(c3ccccc3)=C[C@H]2c2ccc(F)cc2)N1)c1ccccc1 | -11 | 1.69
45 | CC(C)CNC(=O)[C@H](C)NCCn1cccn1 | -2 | 0.23
46 | N#C[C@@H](C(=O)NCc1ccccc1)c1nc2ccccc2s1 | -2 | 0.39
47 | CC1CC(C(=O)Nc2[nH]c(=O)ncc2F)CC(C)(C)C1 (stereo unspecified) | 92 | -13.24
48 | Cc1cc(C)n2c(C(=O)NCCNS(=O)(=O)c3ccc(Cl)cc3)nnc2n1 | -9 | 1.16
49 | O=C(Nc1cc(N2CCCS2(=O)=O)ccc1O)c1cccc(Oc2cccc(C(F)(F)F)c2)c1 | 99 | -18.11
50 | CN(CC1(CO)CCCC1)C(=O)CN1CCCCC1 | -8 | 1.48
51 | O=C(Nc1nncs1)c1cccc(C(=O)Nc2nncs2)n1 | 77 | -14.68
52 | CC1([C@@](O)(C#CC[N+]2(C)CCCCC2)c2ccccc2)CCCC1 | 60 | -9.64
53 | O=C(Cn1cnnn1)NCc1ccc2c(c1)CCC2 | -44 | 5.16
54 | Cc1nn(-c2ccc(Cl)cc2)cc1-c1noc(C(=O)NC2CCC(C)CC2)n1 (stereo unspecified) | -10 | 1.19
55 | COc1ccc(Cn2nnc3cc(C(=O)Nc4ccc(C)cc4C)ccc32)cc1 | -2 | 0.34
56 | COC[C@H]1CCCN1S(=O)(=O)N1CCC(c2cc[nH]n2)CC1 | -7 | 0.81
57 | CCC1([C@@](O)(C#CCN(Cc2ccccc2)C(C)(C)C)c2ccccc2)CCCC1 | 33 | -3.73
58 | O=C(Nc1cccnc1O)c1nc(C2CC2)n(-c2ccccc2)n1 | 33 | -3.76
59 | CCc1nn(C)c(OC)c1CNC(=O)N[C@@H]1Cc2ccccc2[C@H]1O | -13 | 1.27
60 | O=C(Nc1ccc(Cl)cc1)N1Cc2nc[nH]c2C[C@H]1c1nc(-c2ccc3ccccc3c2)no1 | 19 | -2.22
61 | COc1ccc(CC(=O)N2CC3(C[C@H](N4CCCCC4)CO3)C2)cc1 | -5 | 0.75
62 | Cc1onc(-c2ccccc2Cl)c1C(=O)NCC1(c2ccc(F)cc2)CCOCC1 | -13 | 2.28
63 | c1cc(CN2CCC[C@H](CN3CCCC3)C2)co1 | -3 | 0.59

Row | SMILES | % Inhibition [%] | Z score
64 | CC(C)n1cc(C(=O)N(CCOc2ccc(Cl)cc2)Cc2ccco2)cn1 | -9 | 1.28
65 | CCNc1nc(C)cc(Nc2ccc(NS(=O)(=O)c3c(C)noc3C)cc2)n1 | 86 | -8.65
66 | Cn1n[n+](CC(=O)Nc2ccccc2Cl)c2ccccc21 | 41 | -0.29
67 | CC1CC(C)CN(C(=O)c2ccc3c(=O)n4c(nc3c2)CCCC4)C1 (stereo unspecified) | -3 | 0.52
68 | Cc1cc(OC[C@@H](O)CNC(C)(C)CC(C)(C)C)cc(C)c1Cl | 51 | -6.83
69 | C/C=C(\C)C(=O)N1CCC(N2CCC(C(=O)N3CCCC3)CC2)CC1 | -12 | 1.74
70 | CN(Cc1cc(-c2ccccc2)n[nH]1)c1cc(C2CC(O)C2)nc(N)n1 (stereo unspecified) | 7 | -1.1
71 | CC(C)C(=O)Nc1ccc(-c2cc(-c3ccc(NC(=O)C(C)C)cc3)nc(-c3ccncc3)n2)cc1 | 38 | -10.15
72 | Cc1ccc(S(=O)(=O)c2c(NS(=O)(=O)c3ccc(Cl)cc3)n(-c3cc(C)cc(C)c3)c3nc4ccccc4nc23)cc1 | -6 | 0.5
73 | CCOC(=O)N1CCCC[C@H](NC2CCN(c3ccc(F)c(F)c3)CC2)C1 | 4 | -0.83
74 | CC(=O)c1cc(-c2cc(O)cc(CC[C@H]3CCCCN3)c2)ccc1O | 78 | -7.86
75 | Cc1nc(C)c(C(=O)OCc2cccc3cccnc23)s1 | -18 | 3.51
76 | CNC(=O)c1cc(S(=O)(=O)N2CC=CC2)cn1C | -4 | 0.78
77 | CCc1noc(C2(n3cccn3)CC2)n1 | -8 | 0.8
78 | Cc1ccc(N2C[C@H](C(=O)O)[C@@H](C(C)C)C2)nn1 | -13 | 1.69
79 | COc1ccc(OC)c([C@H]2N(Cc3ccc(F)cc3)CCCN2Cc2ccccc2Cl)c1 | -3 | 0.37
80 | O=C(CCc1cc2n(n1)CCN(Cc1ccc3ccccc3n1)C2)NCCO | -16 | 2.81
81 | CCCCCc1c(C)nc2[nH]n(-c3ccccc3)c(=O)c2c1O | 34 | 2.26
82 | Cc1c(NC[C@H](C)c2ccccc2)cnn1C | -3 | 0.4
83 | COc1ccc(CCNc2nc(-c3ccc(OC)cc3)c3c(N)n(-c4ccc(OC)cc4)nc3n2)cc1 | -13 | 2.28
